From PubChem BioAssay AID1159580 (chemical genetic matrix, 2015)
About 2,000 (36%) of roughly 5,500 compounds were called active. Not shown: some 18% with an inconclusive outcome. Cut-off read from the data, not from the text of the source: active = normalized growth mostly below about 0.91 (no sharp cut-off); inconclusive = no clear call, values can overlap the other calls; inactive = mostly above about 0.92. The list shows a part of the results.

Experiment: chemical genetic growth profiling, strain panel (AID 1159580);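 note: tested at 20 µM; growth read once vehicle control cultures reached saturation at 30 °C; 1 = growth at the plate median or of vehicle wells; lower values mean less growth of the strain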
Conditions: S. cerevisiae deletion strains, growth OD

Measured: normalized growth

S=C(S)N1CCCC1
active: locus YAL013W, strain DEP1, active compounds read low 0.676 | locus YDR150W, strain NUM1, active compounds read low 0.634 | locus YDR363W, strain ESC2, active compounds read low 0.804 | locus YJR075W, strain HOC1, active compounds read low 0.52 | locus YNL197C, strain WHI3, active compounds read low 0.409 | locus YOR083W, strain WHI5 (second series), active compounds read low 0.175 | locus YPL055C, strain LGE1, active compounds read low 0.454 | locus YPL241C, strain CIN2, active compounds read low 0.943
inactive: locus YAL040C, strain CLN3, active compounds read low 1 | locus YER002W, strain NOP16, active compounds read low 0.992 | locus YGR078C, strain PAC10, active compounds read low 0.977 | locus YNL175C, strain NOP13, active compounds read low 0.98 | locus YNL224C, strain SQS1, active compounds read low 0.966 | locus YNL322C, strain KRE1, active compounds read low 0.916

Fc1ccc(Nc2nc(-c3ccc(F)c(F)c3)cs2)c(F)c1
active: locus YAR019C, strain CDC15, active compounds read low 0.14 | locus YBL105C, strain PKC1, active compounds read low 0.104 | locus YBR135W, strain CKS1, active compounds read low 0.0961 | locus YBR136W, strain MEC1, active compounds read low 0.0962 | locus YBR160W, strain CDC28, active compounds read low 0.12 | locus YDL017W, strain CDC7, active compounds read low 0.128 | locus YDL028C, strain MPS1, active compounds read low 0.104 | locus YDL101C, strain DUN1, active compounds read low 0.282 | locus YDL108W, strain KIN28, active compounds read low 0.132 | locus YDL132W, strain cdc53, active compounds read low 0.0939 | locus YDL214C, strain PRR2, active compounds read low 0.182 | locus YDR052C, strain DBF4, active compounds read low 0.181 | locus YDR054C, strain cdc34, active compounds read low 0.094 | locus YDR226W, strain ADK1, active compounds read low 0.107 | locus YDR477W, strain SNF1, active compounds read low 0.102 | locus YER123W, strain YCK3, active compounds read low 0.173 | locus YER133W, strain GLC7, active compounds read low 0.17 | locus YFL009W, strain cdc4, active compounds read low 0.0952 | locus YFL029C, strain CAK1, active compounds read low 0.0895 | locus YFR003C, strain YPI1, active compounds read low 0.105 | locus YFR019W, strain FAB1, active compounds read low 0.102 | locus YFR028C, strain CDC14, active compounds read low 0.0972 | locus YGR040W, strain KSS1, active compounds read low 0.102 | locus YGR052W, strain FMP48, active compounds read low 0.144 | locus YGR092W, strain DBF2, active compounds read low 0.11 | locus YHR030C, strain SLT2, active compounds read low 0.141 | locus YHR079C, strain IRE1, active compounds read low 0.158 | locus YHR082C, strain KSP1, active compounds read low 0.155 | locus YHR205W, strain SCH9, active compounds read low 0.000718 | locus YIL147C, strain SLN1, active compounds read low 0.133 | locus YJL095W, strain BCK1, active compounds read low 0.133 | locus YJL128C, strain PBS2, active compounds read low 0.0972 | locus YJL157C, strain FAR1, active compounds read low 0.199 | locus YJR016C, strain ILV3, active compounds read low 0.0878 | locus YJR066W, strain TOR1 (second series), active compounds read low 0.0987 | locus YJR066W, strain TOR1, active compounds read low 0.111 | locus YKL048C, strain ELM1, active compounds read low 0.145 | locus YKL067W, strain YNK1, active compounds read low 0.182 | locus YKL101W, strain HSL1, active compounds read low 0.132 | locus YKL193C, strain SDS22, active compounds read low 0.0966 | locus YKL203C, strain TOR2, active compounds read low 0.104 | locus YLR113W, strain HOG1, active compounds read low 0.189 | locus YLR133W, strain CKI1, active compounds read low 0.0955 | locus YLR403W, strain SFP1, active compounds read low 0.0012 | locus YML070W, strain DAK1, active compounds read low 0.113 | locus YMR001C, strain CDC5, active compounds read low 0.0929 | locus YMR205C, strain PFK2 (second series), active compounds read low 0.0941 | locus YMR277W, strain FCP1, active compounds read low 0.0934 | locus YNL006W, strain LST8, active compounds read low 0.106 | locus YNL020C, strain ARK1, active compounds read low 0.107 | locus YNL161W, strain CBK1, active compounds read low 0.475 | locus YNL183C, strain NPR1, active compounds read low 0.155 | locus YNL207W, strain RIO2, active compounds read low 0.114 | locus YNL222W, strain SSU72, active compounds read low 0.101 | locus YNL307C, strain MCK1 (second series), active compounds read low 0.117 | locus YOL078W, strain AVO1, active compounds read low 0.092 | locus YOL136C, strain PFK27, active compounds read low 0.197 | locus YOR061W, strain CKA2, active compounds read low 0.102 | locus YOR119C, strain RIO1, active compounds read low 0.107 | locus YOR231W, strain MKK1, active compounds read low 0.169 | locus YOR329C, strain SCD5, active compounds read low 0.117 | locus YPL031C, strain PHO85, active compounds read low 0.114 | locus YPL153C, strain RAD53, active compounds read low 0.116 | locus YPL204W, strain HRR25, active compounds read low 0.104 | locus YPL209C, strain IPL1, active compounds read low 0.0912 | locus YPL256C, strain CLN2, active compounds read low 0.179 | locus YPR025C, strain CCL1, active compounds read low 0.0957 | locus YPR106W, strain ISR1, active compounds read low 0.099 | locus YPR111W, strain DBF20, active compounds read low 0.101 | strain NNK1, active compounds read low 0.114 | strain TSCII, active compounds read low 0.106
